Laboratory results reported in the supplement of paper PMC12282887.
± gives the standard deviation of the averaged measurements.

What was measured:
Assay in all cases: promoter activity interaction Z-score (Lux/OD deviation from empty-vector control); higher = stronger promoter induction by the compound
[1] = test system: E. coli BW25113 tolCp lux reporter
Outline: (§1)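 E. coli BW25113 luxCDABE reporter strains grew at 37°C in 40 µl LB Lennox in 384-well plates, with OD600 and luminescence read every 30 min for 12 h. After integration over 0–8 h for wild type or 1–9 h for deletion strains, wells under 10% of the median growth value were removed. Each score is the Z-transformed residual of growth-normalised luminescence fitted against a control.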

[2] = test system: E. coli BW25113 acrABp lux reporter
Outline: as §1

[3] = test system: E. coli BW25113 marRABp lux reporter
Outline: as §1

[4] = test system: E. coli BW25113 micFp lux reporter
Outline: as §1

[5] = test system: E. coli BW25113 ompFp lux reporter
Outline: as §1

[6] = test system: E. coli BW25113 robp lux reporter
Outline: as §1

[7] = test system: E. coli BW25113 soxSp lux reporter
Outline: as §1

[8] = 0.11 µg/ml, genetic background: wild type
[9] = 0.11 µg/ml, genetic background: ΔmarA
[10] = 0.11 µg/ml, genetic background: Δrob
[11] = 0.11 µg/ml, genetic background: ΔsoxS
[12] = 0.23 µg/ml, genetic background: wild type
[13] = 0.23 µg/ml, genetic background: ΔmarA
[14] = 0.23 µg/ml, genetic background: Δrob
[15] = 0.23 µg/ml, genetic background: ΔsoxS
[16] = 0.46 µg/ml, genetic background: wild type
[17] = 0.46 µg/ml, genetic background: ΔmarA
[18] = 0.46 µg/ml, genetic background: Δrob
[19] = 0.46 µg/ml, genetic background: ΔsoxS

CCC(C)CCCC(=O)N[C@@H](CCN)C(=O)N[C@H](C(=O)N[C@@H](CCN)C(=O)N[C@H]1CCNC(=O)[C@H]([C@@H](C)O)NC(=O)[C@H](CCN)NC(=O)[C@H](CCN)NC(=O)[C@H](CC(C)C)NC(=O)[C@@H](CC(C)C)NC(=O)[C@H](CCN)NC1=O)[C@@H](C)O (stereo partly specified) [Colistin]
promoter activity interaction Z-score ([1]; 0.1 µg/ml, genetic background: ΔsoxS): 0.791 ± 0.7
promoter activity interaction Z-score ([1]; 0.19 µg/ml, genetic background: wild type): -0.155 ± 0.13
promoter activity interaction Z-score ([1]; 0.19 µg/ml, genetic background: ΔmarA): -1.61 ± 0.11
promoter activity interaction Z-score ([1]; 0.19 µg/ml, genetic background: Δrob): -0.925 ± 0.63
promoter activity interaction Z-score ([1]; 0.19 µg/ml, genetic background: ΔsoxS): -0.699 ± 0.78
promoter activity interaction Z-score ([1]; 0.38 µg/ml, genetic background: wild type): -0.255 ± 0.42
promoter activity interaction Z-score ([1]; 0.38 µg/ml, genetic background: ΔsoxS): -0.469 ± 0.66

N[C@@H](C(=O)N[C@@H]1C(=O)N2C(C(=O)O)=C(Cl)CS[C@H]12)c1ccccc1 [Cefaclor]
promoter activity interaction Z-score [2, 8]: -0.0672 ± 0.0046
promoter activity interaction Z-score [2, 9]: 0.0667 ± 0.63
promoter activity interaction Z-score [2, 10]: -0.0825 ± 0.022
promoter activity interaction Z-score [2, 11]: 0.202 ± 0.33
promoter activity interaction Z-score [2, 12]: 0.0822 ± 0.27
promoter activity interaction Z-score [2, 13]: -0.226 ± 0.26
promoter activity interaction Z-score [2, 14]: -0.0254 ± 0.2
promoter activity interaction Z-score [2, 15]: 0.108 ± 0.18
promoter activity interaction Z-score [2, 16]: -0.327 ± 0.23
promoter activity interaction Z-score [2, 17]: 0.267 ± 0.91
promoter activity interaction Z-score [2, 18]: 0.0322 ± 0.2
promoter activity interaction Z-score [2, 19]: 0.0468 ± 0.32
promoter activity interaction Z-score [3, 8]: -0.22 ± 0.046
promoter activity interaction Z-score [3, 9]: -0.342 ± 0.017
promoter activity interaction Z-score [3, 10]: 0.00564 ± 0.3
promoter activity interaction Z-score [3, 11]: 0.0816 ± 0.011
promoter activity interaction Z-score [3, 12]: 0.101 ± 0.062
promoter activity interaction Z-score [3, 13]: -0.215 ± 0.016
promoter activity interaction Z-score [3, 14]: -0.0669 ± 0.059
promoter activity interaction Z-score [3, 15]: -0.244 ± 0.22
promoter activity interaction Z-score [3, 16]: -0.245 ± 0.15
promoter activity interaction Z-score [3, 17]: 0.298 ± 0.42
promoter activity interaction Z-score [3, 18]: 0.0148 ± 0.0067
promoter activity interaction Z-score [3, 19]: -0.145 ± 0.23
promoter activity interaction Z-score [4, 8]: -0.186 ± 0.14
promoter activity interaction Z-score [4, 9]: -0.0579 ± 0.053
promoter activity interaction Z-score [4, 10]: -0.0069 ± 0.16
promoter activity interaction Z-score [4, 11]: -0.168 ± 0.014
promoter activity interaction Z-score [4, 12]: 0.286 ± 0.18
promoter activity interaction Z-score [4, 13]: 0.0237 ± 0.12
promoter activity interaction Z-score [4, 14]: -0.137 ± 0.035
promoter activity interaction Z-score [4, 15]: -0.23 ± 0.11
promoter activity interaction Z-score [4, 16]: -0.0523 ± 0.022
promoter activity interaction Z-score [4, 17]: -0.0548 ± 0.1
promoter activity interaction Z-score [4, 18]: 0.072 ± 0.35
promoter activity interaction Z-score [4, 19]: 0.0997 ± 0.0034
promoter activity interaction Z-score [5, 8]: -0.0486 ± 0.033
promoter activity interaction Z-score [5, 9]: 0.00202 ± 0.074
promoter activity interaction Z-score [5, 10]: -0.037 ± 0.097
promoter activity interaction Z-score [5, 11]: 0.00353 ± 0.4
promoter activity interaction Z-score [5, 12]: 0.205 ± 0.32
promoter activity interaction Z-score [5, 13]: -0.158 ± 0.14
promoter activity interaction Z-score [5, 14]: 0.0924 ± 0.14
promoter activity interaction Z-score [5, 15]: -0.0604 ± 0.083
promoter activity interaction Z-score [5, 16]: -0.3379 ± 0.00077
promoter activity interaction Z-score [5, 17]: 0.243 ± 0.29
promoter activity interaction Z-score [5, 18]: 0.261 ± 0.15
promoter activity interaction Z-score [5, 19]: 0.0432 ± 0.23
promoter activity interaction Z-score [6, 8]: 0.143 ± 0.35
promoter activity interaction Z-score [6, 9]: -0.548 ± 0.49
promoter activity interaction Z-score [6, 10]: -0.0741 ± 0.49
promoter activity interaction Z-score [6, 11]: -0.204 ± 0.27
promoter activity interaction Z-score [6, 12]: 0.403 ± 0.76
promoter activity interaction Z-score [6, 13]: -0.533 ± 0.12
promoter activity interaction Z-score [6, 14]: -0.17 ± 0.038
promoter activity interaction Z-score [6, 15]: 0.0114 ± 0.73
promoter activity interaction Z-score [6, 16]: -0.312 ± 0.44
promoter activity interaction Z-score [6, 17]: -0.025 ± 0.62
promoter activity interaction Z-score [6, 18]: -0.475 ± 0.67
promoter activity interaction Z-score [6, 19]: -0.073 ± 1.2
promoter activity interaction Z-score [7, 8]: 0.0812 ± 0.014
promoter activity interaction Z-score [7, 9]: 0.114 ± 0.011
promoter activity interaction Z-score [7, 10]: 0.166 ± 0.057
promoter activity interaction Z-score [7, 11]: 0.145 ± 0.29
promoter activity interaction Z-score [7, 12]: 0.222 ± 0.12
promoter activity interaction Z-score [7, 13]: 0.143 ± 0.22
promoter activity interaction Z-score [7, 14]: 0.159 ± 0.22
promoter activity interaction Z-score [7, 15]: 0.00336 ± 0.19
promoter activity interaction Z-score [7, 16]: -0.146 ± 0.12
promoter activity interaction Z-score [7, 17]: -0.0654 ± 0.045
promoter activity interaction Z-score [7, 18]: 0.255 ± 0.11
promoter activity interaction Z-score [7, 19]: -0.0397 ± 0.37
promoter activity interaction Z-score [1, 8]: -0.564 ± 0.28
promoter activity interaction Z-score [1, 9]: 0.134 ± 0.67
promoter activity interaction Z-score [1, 10]: 0.613 ± 0.26
promoter activity interaction Z-score [1, 11]: -0.636 ± 0.056
promoter activity interaction Z-score [1, 12]: 0.674 ± 0.6
promoter activity interaction Z-score [1, 13]: -0.149 ± 1.3
promoter activity interaction Z-score [1, 14]: 0.0751 ± 0.037
promoter activity interaction Z-score [1, 15]: -0.124 ± 0.055
promoter activity interaction Z-score [1, 16]: -0.115 ± 0.33
promoter activity interaction Z-score [1, 17]: -0.727 ± 1.3
promoter activity interaction Z-score [1, 18]: -0.374 ± 0.56
promoter activity interaction Z-score [1, 19]: -0.124 ± 0.67
